Inconclusive results are not listed. Entries that show only a call come without a potency. The source made the active and inactive calls. Calls follow the shape of the dose curve; as a rule, active = well fitted inhibition curve with a large enough effect; inconclusive = small, poorly fitted or top-dose-only effect; inactive = flat fitted curve, though single readings scatter.

This assay concerns CRL-7250. In words: qHTS assay to identify novel small-molecules to repurpose for Merkel cell carcinoma treatment (AID 1296009). Also: nearly all actives have a fitted effect of over 60% in size. Conditions: MCC and control cell lines, CellTiter-Glo viability, 72 h; series mostly up to 92 µM. In a few lines:
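Cells were incubated with compound for 72 hr at 37 degree celsius before CellTiter-Glo addition. Luminescence was normalized with no-cell wells as full cytotoxicity and DMSO as baseline.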
As to `CC(=O)c1[nH]cc(CCC(=O)O)c1CC(=O)O`, the Potency result is “inactive”. The same measure, in the same setting: with `C=C1CC2C3(C)C(O)CC(=O)C(C)(C)C3C(O)C(OC(C)=O)C2(C)C2C(=O)OC(C)(C(=O)OC)C(=O)C12C` (stereo not drawn) the entry was “inactive”. As for `CC1OC(OC2C(CO)OC(OCC3OC(OC(=O)C45CCC(C)(C)CC4C4=CCC6C7(C)CCC(OC8OC(C(=O)O)C(O)C(OC9OC(CO)C(O)C(O)C9O)C8O)C(C)(C)C7CCC6(C)C4(C)CC5)C(O)C(O)C3O)C(O)C2O)C(O)C(O)C1O` (stereo not drawn), the outcome is “inactive [at 9.27 µM]”. `COC(=O)c1[nH]c(=O)c2ccccc2c1-c1ccc[nH]1`: the Potency result was “inactive”. On the same count and under the same terms, for `CN(C)CCn1cc(S(=O)(=O)c2cccc(F)c2)c2cccnc21` the value was “inactive”. The same measure, in the same setting: with `COc1cc(O)c2c(c1Cl)CC(C)OC2=O` (stereo not drawn) the entry was “inactive”; with `COc1ccc(O[C@@H]2O[C@H](CO)[C@@H](O)[C@H](O)[C@H]2O)cc1OC`, “inactive”; with `C[C@]1(O)CC[C@@H]2C(C(=O)O)=CO[C@@H](O[C@@H]3O[C@H](COC(=O)/C=C/c4ccc(O)c(O)c4)[C@@H](O)[C@H](O)[C@H]3O)[C@@H]21`, “inactive”. On the same count and under the same terms, for `CC1C2=CC(=O)OC2(O)CC2C1C(O)CC1C(C)(CO)CCCC21C` (stereo not drawn) the value was “inactive”; for `O=C(Nc1ccc2[nH]ncc2c1)C1CCC1`, “inactive”. For the compound `CCC/C=C/C=C/C1CC(O)C(O)C(=O)C1CO` (stereo not drawn), the Potency result was “inactive”.

As to `O=C(Nc1ccccc1-c1cn2c(CN3CCNCC3)csc2n1)c1ccc2ccccc2n1`, the Potency entry is “inactive”. Regarding `C[C@@H]1CC[C@]2(C(=O)O[C@@H]3O[C@H](CO[C@@H]4O[C@H](CO)[C@@H](O)[C@H](O)[C@H]4O)[C@@H](O)[C@H](O)[C@H]3O)CC[C@]3(C)C(=CCC4[C@@]5(C)CC[C@H](O)[C@](C)(C(=O)O)C5CC[C@]43C)[C@@H]2[C@]1(C)O` (stereo partly drawn), the outcome is “inactive [at 9.27 µM]”.

In the case of `COc1cc(CCCO)ccc1O[C@@H]1O[C@H](CO)[C@@H](O)[C@H](O)[C@H]1O`, the Potency entry is “inactive”. On to `COc1cccc2c1CCC[C@H]2CN(C)CCc1ccc2ccoc2c1`, for which the Potency entry was “inactive”. With `C=C[C@@](C)(CCC=C(C)C)O[C@@H]1O[C@H](CO[C@@H]2OC[C@H](O)[C@H](O)[C@H]2O)[C@@H](O)[C@H](O)[C@H]1O`, the Potency result was “inactive”. On the same count and under the same terms, for `CC1=CCC2C(C)(CO)CCCC2(CO)C1CO` (stereo not drawn) the value was “inactive”; for `Cc1c(NC(=O)N2CCOCC2)ccc2c1c1ccccc1n2C(C)C`, “inactive”; for `Cc1cc(C(=O)N2Cc3cnn(C)c3Nc3ccccc32)ccc1CNC(=O)N1CCN(Cc2cc(O)cc(O)c2)CC1`, “inactive”. Still for that read-out and setting: with `CC12CCC3C(C)(C)C(O)CCC3(C)C1Cc1c(oc(C(=O)O)cc1=O)O2` (stereo not drawn) the entry was “inactive”. On the same count and under the same terms, for `Cc1ccc(NC(=O)C(=O)NC2CC(C)(C)NC(C)(C)C2)cc1` the value was “inactive”; for `C=CC(C)(CC/C=C(\C)C(=O)OC)OC1OC(COC(=O)CC(C)(O)CC(=O)O)C(OC2OC(CO)C(O)C(O)C2O)C(O)C1O` (stereo not drawn), “inactive”. For the compound `CC(=O)O[C@@H](C[C@@H]1C=C(C)C(=O)O1)[C@H](C)[C@H]1CCC2[C@@]3(C)CC[C@H](O[C@@H]4O[C@H](CO)[C@@H](O)[C@H](O)[C@H]4O[C@@H]4O[C@@H](C)[C@H](O)[C@@H](O)[C@H]4O)C(C)(C)C3CC[C@@]2(C)[C@@]12COC(=O)C2` (stereo partly drawn), the outcome was “inactive [at 9.27 µM]”.

For `CCN(CCN(C)C)C(=O)CNCc1cc(C(N)=O)ccn1`, the Potency entry is “inactive”. Consider `COc1ccc(CNCc2cccc3ccccc23)cc1`, for which the Potency result is “inactive”.

On to `C=C1CC[C@@H]2[C@@](C)(CO[C@@H]3O[C@H](CO)C(O)[C@H](O)C3O)[C@H](O)CC[C@@]2(C)[C@@H]1CC/C(C)=C/CO` (stereo partly drawn), for which the outcome is “inactive [at 9.27 µM]”. As to `O=C(/C=C/c1ccccc1)O[C@@H]1[C@@H](CO)O[C@@](CO)(O[C@H]2O[C@H](CO)[C@@H](O)[C@H](O)[C@H]2O)[C@H]1O`, the Potency result is “inactive”.

As for `COC(=O)[C@@H](O)[C@H]1[C@@]2(C)CC3(O)[C@@H](C(=O)[C@H]2O)[C@]24O[C@]25CC(=O)O[C@@H](c2ccoc2)[C@]5(C)CCC4[C@]13C` (stereo partly drawn), the Potency entry is “inactive”. Same read-out and setting: with `CC1(C(=O)O)CCCC2(C)C3CCC4CC3(CCC12)CC4C(=O)O` (stereo not drawn) the entry was “inactive”; with `Cn1nc(C(C)(C)C)cc1C(=O)NC(Cc1cccc(Cl)c1)C(=O)NCC#N` (stereo not drawn), “inactive”; with `O=C(O)c1ccccc1NC(=O)N1CCC(c2ccccc2C(F)(F)F)CC1`, “inactive”.

Regarding `CCCSc1nc(NC2CC2c2ccc(F)c(F)c2)c2nnn(C3CC(OCCO)C(O)C3O)c2n1` (stereo not drawn), the Potency result was “inactive”. With `CC(C)(O)C1CCC(C)(C2CCC3(C)C4CCC5C(C)(C(=O)OC6OC(CO)C(O)C(O)C6O)C(O)CC(O)C56CC46CCC23C)O1` (stereo not drawn), the Potency result was “inactive”.
